Source: PubChem BioAssay (The Scripps Research Institute Molecular Screening Center)
Most compounds without a hit are left out; they make up all but 1.1% or so of the library.
GalR3 antagonist – antagonists of human GalR3; O60755; HEK293 GalR3-CNG cAMP membrane potential fluorescence; galR3 body fused to GalR1 C-terminus; inhibition, % at 3 µM; actives 0.44% (n = 360,000); AID 651719;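 active = inhibition above the screen-wide average plus 3 SD, cut at about 13% in these data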;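 note: forskolin and galanin both at EC90 stimulate the cells; cAMP rise reported by CNG channel membrane potential dye signal; 0% = forskolin plus galanin with DMSO and 100% = forskolin alone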
NCOA1 inh – human NCOA1 inhibition | Q15788 | HEK293 GAL4-SRC1 luciferase reporter, luminescence | inhibition, % at 3.6 µM | actives 0.12% (n = 360,000) | AID 588354;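 active = inhibition above the campaign mean plus 3 SD, with each screening campaign given its own cutoff, cut at about 60% in these data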;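 note: 0% = DMSO treated cells and 100% = gossypol at 36 µM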
Target sequence (Q15788 whole entry, looked up, the tested form may be a part): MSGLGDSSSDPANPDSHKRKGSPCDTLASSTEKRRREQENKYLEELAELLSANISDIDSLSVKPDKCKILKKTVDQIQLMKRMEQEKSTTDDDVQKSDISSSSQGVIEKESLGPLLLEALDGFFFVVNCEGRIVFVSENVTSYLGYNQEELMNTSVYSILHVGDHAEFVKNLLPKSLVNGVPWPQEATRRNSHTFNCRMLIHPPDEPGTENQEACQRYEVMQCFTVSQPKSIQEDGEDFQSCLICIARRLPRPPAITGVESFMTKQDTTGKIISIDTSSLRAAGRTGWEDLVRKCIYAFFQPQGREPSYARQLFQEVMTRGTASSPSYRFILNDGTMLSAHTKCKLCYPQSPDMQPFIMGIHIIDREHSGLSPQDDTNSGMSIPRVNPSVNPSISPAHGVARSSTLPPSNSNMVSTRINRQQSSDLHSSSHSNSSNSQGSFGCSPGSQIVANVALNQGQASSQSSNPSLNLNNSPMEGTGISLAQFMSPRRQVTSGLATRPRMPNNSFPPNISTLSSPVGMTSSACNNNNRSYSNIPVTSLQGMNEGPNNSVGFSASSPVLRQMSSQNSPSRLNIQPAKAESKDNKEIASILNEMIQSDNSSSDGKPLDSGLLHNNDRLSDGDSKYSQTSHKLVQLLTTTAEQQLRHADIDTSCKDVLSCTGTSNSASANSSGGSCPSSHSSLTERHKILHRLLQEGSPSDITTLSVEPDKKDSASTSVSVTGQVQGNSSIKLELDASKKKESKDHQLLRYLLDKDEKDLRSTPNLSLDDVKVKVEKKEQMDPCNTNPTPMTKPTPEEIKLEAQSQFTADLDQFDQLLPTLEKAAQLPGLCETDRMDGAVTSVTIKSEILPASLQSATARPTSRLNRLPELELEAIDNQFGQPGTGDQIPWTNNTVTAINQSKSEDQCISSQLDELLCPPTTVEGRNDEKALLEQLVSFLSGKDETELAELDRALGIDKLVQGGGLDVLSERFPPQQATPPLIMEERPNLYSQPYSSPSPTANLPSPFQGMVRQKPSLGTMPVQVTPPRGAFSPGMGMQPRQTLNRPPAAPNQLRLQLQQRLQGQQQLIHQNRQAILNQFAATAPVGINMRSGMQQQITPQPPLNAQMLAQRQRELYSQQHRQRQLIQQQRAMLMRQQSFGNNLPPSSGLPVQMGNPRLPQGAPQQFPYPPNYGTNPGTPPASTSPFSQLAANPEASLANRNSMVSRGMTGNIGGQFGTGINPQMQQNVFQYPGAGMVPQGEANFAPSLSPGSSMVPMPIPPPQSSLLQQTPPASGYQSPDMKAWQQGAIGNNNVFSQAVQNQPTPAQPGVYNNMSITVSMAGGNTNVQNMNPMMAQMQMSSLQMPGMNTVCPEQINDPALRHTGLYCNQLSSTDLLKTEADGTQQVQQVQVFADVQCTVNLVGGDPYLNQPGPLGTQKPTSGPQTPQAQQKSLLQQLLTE
NCOA2 inhibitor – inhibits human steroid receptor coactivator 2 | inhibition, % at 9 µM | HEK293 GAL4-SRC2 luciferase reporter, luminescence | Q15596 | actives 0.17% (n = 370,000);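 active = inhibition above the mean inhibition of all tested compounds plus 3 SD, set per campaign, cut at about 52% in these data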;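 note: 0% = DMSO treated cells and 100% = cells given Gossypol at 36 µM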
NCOA3 inh – inhibits human SRC3 coactivator; actives 0.17% (n = 360,000); Q9Y6Q9; HEK293 GAL4-SRC3 luciferase reporter, luminescence; inhibition, % at 3.6 µM; AID 588352;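 active = inhibition above a per-campaign cutoff, the mean of all compounds plus 3 SD, cut at about 60% in these data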;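 note: 0% = DMSO-treated cells and 100% = gossypol-treated cells at 36 µM; higher means less SRC3-driven luciferase light from the GAL4 reporter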
COUP-TFII inh – inhibitors of human COUP-TFII (NR2F2) | P24468 | HEK293T NGFI-A luciferase reporter, luminescence | inhibition, % at 8.6 µM | actives 0.7% (n = 370,000);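 active = inhibition above a per-plate cutoff, mean inhibition of test wells between control levels plus 3 SD, cut at about 38% in these data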;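 note: cells cotransfected with COUP-TFII expression vector driving the NGFI-A reporter; 0% = median of COUP-TF2 test wells and 100% = reporter-only cells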
NR5A2 inv ag – NR5A2 inverse agonism in reporter assay; O00482; HEK293T StAR-luciferase reporter, LRH-1 transfected, 24 h; inhibition, % at 3.6 µM; actives 0.13% (n = 360,000); AID 602396;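 active = inhibition above the mean inhibition of all tested compounds plus 3 SD, cut at about 73% in these data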;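 note: 0% = DMSO wells and 100% = reporter-only cells lacking LRH-1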
GalR3 antag conf – confirmation of human galanin receptor 3 antagonists; shares compounds with GalR3 antagonist; inhibition, % at 3 µM; actives 59% (n = 1,600); HEK293 GalR3 CNG cAMP biosensor, membrane potential fluorescence; galR3 fused to GalR1 carboxy tail; challenged with forskolin and galanin at EC90;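 active = inhibition above the primary screen's cutoff, the mean inhibition of all screened compounds plus 3 SD, cut at about 13% in these data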;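 note: 0% = forskolin plus galanin and 100% = forskolin alone with DMSO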
HEK-CNG parental – parental cell agonism counter-screen for GalR3 antagonists. shares compounds with GalR3 antagonist. HEK293-CNG parental cells, cAMP membrane potential fluorescence; normalised: DMSO wells 0%, forskolin wells 100%. activation, % at 3 µM. actives 10% (n = 1,600). AID 652268; in the data active = activation above about 1.3%
* = called active by the depositor; . = not tested or not shown.

SMILES	GalR3 antagonist	NCOA1 inh	NCOA2 inhibitor	NCOA3 inh	COUP-TFII inh	NR5A2 inv ag	GalR3 antag conf	HEK-CNG parental
COc1ccc(-c2cnc3c(NC=O)cc(-c4ccccc4)cn23)cc1OC	44.2*	-44.8	1.7	7.8	-57.4	15.1	14.8*	0.7
Cc1ccc(NC(=O)CSc2ncn[nH]2)cc1S(=O)(=O)N1CCOCC1	18.3*	5.7	-3.7	2.7	14.1	-9.7	7.5	-0.1
O=C(CSc1nnc(Cc2cccs2)n1-c1ccc(Cl)cc1)Nc1ccc(OCc2ccccc2)cc1	.	.	-14.7	.	-0.1	.	.	.
COc1cc(/C=N/n2nnnc2N)ccc1OCC(N)=O	.	-0.1	.	11.8	.	11.2	.	.
O=C(CCCOc1ccccc1)Nc1cccnc1	-5.0	-4.5	2.5	5.7	-11.3	-13.5	.	.
CCSc1nnc(N2C(=O)C(O)=C(C(=O)c3ccco3)C2c2cccc(OC)c2)s1 (configuration not stated)	14.0*	-16.3	-11.8	-11.6	1.0	-13.7	6.4	-0.2
CCOC(=O)C1CCN(S(=O)(=O)c2ccc3c(c2)CC(C)N3C(=O)C2CC2)CC1 (configuration not stated)	17.2*	28.3	3.5	-32.3	21.8	1.3	8.3	0.2
Cc1ccc(C2C(C(=O)c3cccs3)=C(O)C(=O)N2c2nnc(C)s2)cc1 (configuration not stated)	12.8*	-22.6	-17.1	-50.1	-24.5	-51.6	18.1*	0.0
COc1ccccc1Cc1c(-c2ccco2)nc2ccc(Cl)cn12	27.7*	-23.8	-21.6	-6.0	-9.8	-22.0	18.5*	0.5
C=CCN1[C@H](C)COc2cc(N3CCCC3)ccc2S1(=O)=O	.	.	4.2	.	4.0	.	.	.
C=CCOc1c(Br)cc(/C=N/NC(N)=O)cc1OC	13.2*	-8.4	2.5	4.4	11.5	3.9	6.6	0.0
CC(C)N1C(=O)S/C(=C/c2ccc(Sc3nc4ccccc4[nH]3)o2)C1=O	-3.5	9.7	14.4	19.1	4.2	1.6	.	.
COc1cc(/C=N/S(=O)(=O)c2ccccc2)cc(OC)c1O	14.5*	-5.4	-10.6	-17.6	15.1	-0.4	-1.1	0.3
O=C(Cc1cccs1)NC1CCCCN(Cc2cccc(Cl)c2)C1=O (configuration not stated)	.	.	-0.6	.	-5.5	.	.	.
COc1cc(Cn2c(-c3ccc(O)c(OC)c3)nc3ccccc32)ccc1O	23.2*	0.7	-2.6	7.3	-4.5	-8.1	17.4*	0.5
CCCCCCCC/C=C\CCCCCCCC(=O)NCCO	-1.8	3.0	11.6	22.8	13.3	19.4	.	.
CCCCN(CC)c1nc(-c2ccncc2)nc2ccccc12	-1.8	11.8	-11.7	0.7	25.7	7.2	.	.
Cc1nn(-c2ccccc2)c(Cl)c1/C=C(\CC(=O)O)c1nc2ccccc2s1	13.0*	-15.2	28.4	-6.9	13.9	-8.6	3.1	0.2
CC(C)(CCl)C(=O)Nc1ccc(OC(F)(F)F)cc1	-1.1	-6.0	-33.2	-2.1	-10.8	-0.7	.	.
O=C(Nc1ccc(Cl)c(S(=O)(=O)N2CCOCC2)c1)c1ccncc1	42.7*	14.3	-15.3	6.8	-73.2	5.0	7.1	-0.3
CN(C)C(=O)c1ccc(NC(=O)c2cccc(S(=O)(=O)N3CCCCCC3)c2)cc1	-6.1	-4.9	-13.2	-13.2	6.4	-21.7	.	.
CC1CN(c2nc3ccccc3nc2SCC(=O)N2CCN(S(=O)(=O)c3ccc(F)cc3)CC2)CC(C)O1 (configuration not stated)	.	.	3.5	.	24.6	.	.	.
COc1ccc(NC(=O)c2ccc(CN3CCc4ccccc4C3)cc2)c(OC)c1	-9.0	18.0	-20.5	8.5	17.9	38.5	.	.
COc1ccc(-c2cc(-c3n[nH]c(=S)n3-c3ccccc3OC)[nH]n2)cc1	22.1*	-10.1	1.7	1.6	6.1	2.7	16.9*	0.3
CC(Oc1ccc(Cl)cc1Cl)C(=O)Nc1cccc(O)c1 (configuration not stated)	14.5*	16.5	-7.0	14.6	-16.6	-17.4	15.1*	0.2
SMILES	GalR3 antagonist	NCOA1 inh	NCOA2 inhibitor	NCOA3 inh	COUP-TFII inh	NR5A2 inv ag	GalR3 antag conf	HEK-CNG parental
Cc1ccc(N=C2NC(=O)/C(=C/c3cccnc3)S2)cc1C	15.0*	4.2	1.5	22.2	-5.7	15.4	3.9	0.5
CN(CCCOC(=O)c1cc2ccccc2o1)C1CN(Cc2cn(Cc3ccccc3C(F)(F)F)nn2)S(=O)(=O)C1 (configuration not stated)	.	.	-12.8	.	13.7	.	.	.
Cc1nonc1C(=O)N/N=C/c1ccc(O)c(O)c1	-11.8	-24.8	3.9	-7.6	-27.5	-8.2	.	.
COc1ccc(NC(=O)N2CCc3cc(OC)c(OC)cc3C2)cc1	-7.2	2.9	-0.1	17.3	-0.9	-7.8	.	.
Oc1cccc(Oc2ncc(C(F)(F)F)cc2Cl)c1	13.0*	5.0	-5.5	-16.6	-4.7	8.9	1.3	-0.1
COC(=O)[C@]12C[C@H](CC(=O)NCCc3ccccc3OC)C(=O)N(Cc3ccco3)C1=C[C@H](C(C)(C)C)O[C@@H]2C	.	.	26.5	.	7.8	.	.	.
CCOc1cccc(Nc2cc3n(c(=O)n2)CCc2cc(OC)c(OC)cc2-3)c1	16.5*	-19.7	-32.8	-16.6	-16.4	10.1	56.2*	0.2
c1cncc(-c2nnc3sc(C4CCCCC4)nn23)c1	.	4.2	-2.0	5.9	-13.9	1.9	4.4	0.2
CN1C(=O)C(C)(C)c2cc(S(=O)(=O)N3CCCC(C(=O)Nc4ccc(Cl)cc4)C3)ccc21 (configuration not stated)	17.8*	10.8	5.5	3.4	17.2	7.8	25.2*	-0.4
O=C(CCc1ccccc1)N[C@H]1[C@@H](OC(=O)c2cnccn2)CCC[C@@]12C(=O)N(Cc1ccccc1)c1ccccc12	.	.	-12.2	.	0.9	.	.	.
COc1ccc(C2(CNC(=O)c3ccccc3)CCCC2)cc1OC	-8.4	3.0	19.6	-4.4	3.2	-13.9	.	.
CSc1nnc(N2C(=O)C(O)=C(C(=O)c3ccco3)C2c2cccc(Cl)c2)s1 (configuration not stated)	-1.1	-14.4	-35.9	-7.5	14.7	-8.9	.	.
CCCc1ccc(Oc2cc(C)nc(N3CCOCC3)n2)cc1	14.9*	-5.6	-12.6	-6.0	-3.3	-8.3	9.3	0.0
Cc1ccc(S(C)(=O)=NC(=O)NC(=O)c2c(F)cccc2Cl)cc1 (configuration not stated)	13.8*	-2.7	-6.8	-3.7	12.0	13.3	3.9	0.7
Cc1ccccc1OCCn1cc(C(=S)N2CCCC2)c2ccccc21	-3.8	0.0	-15.4	3.4	1.3	-25.3	.	.
